Structures are written as SMILES. “And” between values parts separate entries of the source, which are not always exact repeats. Equal values may be shown once. A number with no mark means an inactive call. No rule for the calls is given here.

In this test the target is Pantothenate synthetase (Mycobacterium tuberculosis (strain ATCC 25618 / H37Rv)) (UniProt P9WIL5). The test can be described thus: Recombinant Mtb pantothenate synthetase (PanC) inhibitors, coupled enzyme, confirmatory (AID 375).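 Also: 0% = full reaction with vehicle and 100% = no enzyme background.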 Conditions: coupled enzyme assay; at 10 µM, stronger effect = higher value.
Chain of Pantothenate synthetase (Mycobacterium tuberculosis (strain ATCC 25618 / H37Rv)) (P9WIL5 whole entry, looked up): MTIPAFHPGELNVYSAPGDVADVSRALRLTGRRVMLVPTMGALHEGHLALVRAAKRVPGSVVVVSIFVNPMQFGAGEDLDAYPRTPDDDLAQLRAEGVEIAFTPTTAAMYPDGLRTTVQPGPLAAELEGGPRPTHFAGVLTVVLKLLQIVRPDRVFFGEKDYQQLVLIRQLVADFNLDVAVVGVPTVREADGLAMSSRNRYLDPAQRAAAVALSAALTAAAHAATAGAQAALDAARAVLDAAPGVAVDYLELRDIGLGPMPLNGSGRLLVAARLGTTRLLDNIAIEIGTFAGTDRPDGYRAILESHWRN
As usually defined, the inhibition is the change of the read-out against control, counted positive when it falls. In the case of `COc1cc2[nH]c(=O)n(CCCCCC(=O)N3CCN(c4ccccn4)CC3)c(=O)c2cc1OC`, the inhibition was 2%. As for `CCc1nnc(NC(=O)CSc2nnc(-c3cc4ccccc4cc3O)n2CC)s1`, the inhibition is 6%. On to `COc1ccc(S(=O)(=O)N2CCC(C(=O)c3ccc4c(c3)OCCO4)CC2)cc1`, for which the inhibition was 0%. Consider `Cc1c(C(=O)N2CCCC2)sc(NC(=O)c2cccs2)c1C#N`, for which the inhibition was 0%. With `CCN1CCN(c2c(Cl)cccc2NC(=O)c2ccco2)CC1`, the inhibition is 9%. For `CCN(CC)CC(=O)Nc1c(C)cccc1C`, the inhibition was 7% and 0%. As to `Cc1cc2ccccc2n1CCNC(=O)c1ccc(S(=O)(=O)N2CCOCC2)cc1`, the inhibition is 4%. As for `Cc1ccc2[nH]c(=O)c(CN(Cc3ccc4c(c3)OCO4)Cc3nnnn3Cc3ccco3)cc2c1`, the figure is 0%. Take `Cn1c(C(=O)NCCCN2CCN(c3ccc(F)cc3)CC2)cc2c(=O)n(C)c3ccccc3c21`: the inhibition was 0%. On to `Cc1[nH]c(=O)[nH]c(=O)c1S(=O)(=O)N1c2ccc(F)cc2CCC1C` (centres undefined), for which the inhibition is 0%. In the case of `Cc1cc(C)cc(NC(=O)CSc2nnc(Cc3cccn3C)n2-c2ccc(F)cc2)c1`, the inhibition was 6%. With `CCOC(=O)c1cc2sc(C)cc2n1C(C)C(=O)OCC` (centres undefined), the inhibition was 11%. With `COc1cc([C@@H]2c3cc4c(cc3[C@H](O)[C@H]3COC(=O)[C@H]23)OCO4)cc(OC)c1OC`, the inhibition was 0%. Turning to `CC(Oc1ccccc1)C(=O)N1CCCc2ccccc21` (centres undefined), the inhibition was 0%. As for `CC1CCN(c2c(NCc3ccc(C(=O)N4c5ccccc5CC4C)cc3)c(=O)c2=O)CC1` (centres undefined), the figure is 0%; as for `O=C1NC(=O)C(CC(=O)N(c2ccccc2)C2(C(=O)NC3CCCC3)CCCCC2)N1` (centres undefined), 2%; as for `COC(=O)c1cc(-c2ccccc2)sc1NC(=O)c1cc(C)on1`, 0%.

Take `O=C(COC(=O)C1(c2ccccc2F)CCCC1)NC1CCS(=O)(=O)C1` (centres undefined): the inhibition was 3%. Take `Cc1ccc(-c2noc(CCC(=O)N3CCN(c4cccc(C(F)(F)F)c4)CC3)n2)cc1`: the inhibition is 0%. Take `COCCn1c(SCC(=O)Nc2nnc(C)s2)nnc1-c1c[nH]c2ccccc12`: the inhibition was 0%. Regarding `Cc1c(NC(=O)C(C)OC(=O)C(NC(=O)c2ccco2)C(C)C)c(=O)n(-c2ccccc2)n1C` (centres undefined), the inhibition is 8%.

As for `COCCNC(=O)c1snc2ccc(Cl)cc12`, the inhibition is 0%. On to `O=C(Nc1cccnc1)c1ccc2c(c1)C(=O)N(Cc1cccnc1)C2=O`, for which the inhibition was 0%.

Turning to `CC(=O)c1ccc(NC(=O)c2cc(CC(C)C)on2)cc1`, the inhibition was 0%.

Turning to `COC(=O)C1CCN(C(=O)c2sc3nc(-c4ccc(F)cc4)cn3c2C)CC1`, the inhibition was 0%. Turning to `N#Cc1cnn(Cc2ccc(Cl)cc2)c1N`, the inhibition is 0%. As to `c1csc(-c2nc3nc4ccccc4nc3n2Cc2ccc3c(c2)OCO3)c1`, the inhibition was 0%.

As for `CCC(NC(C)C)C(O)c1ccc(O)c2[nH]c(=O)ccc12` (centres undefined), the inhibition was 0%. As to `CN(Cc1nc(-c2ccncc2)no1)S(=O)(=O)c1ccc(Cl)cc1`, the inhibition was 0%. As for `O=C(Nc1cccc(F)c1)c1cccc(S(=O)(=O)N2CCOCC2)c1`, the figure is 0%; as for `Cc1nc2c3cnn(-c4ccccc4)c3ncn2n1`, 7%; as for `COc1ccc(OCC(=O)Nc2cccc3ncccc23)cc1`, 2%.

Regarding `COc1ccccc1N1CC(O)=C(c2nc3ccccc3c(=O)[nH]2)C1=N`, the inhibition is 13%. On to `COC(=O)Cn1cnc2sc(C)c(S(=O)(=O)N3CCC(C)CC3)c2c1=O`, for which the inhibition is 4%. On to `CCc1nnc2n1N=C(c1ccc(-c3ccc(Cl)cc3Cl)o1)CS2`, for which the inhibition is 3%. Turning to `c1ccn2c(SCc3cn4ccsc4n3)nnc2c1`, the inhibition was 1%.

As for `CCC(=O)N1CCc2cc(OC)c(OC)cc2C1COc1ccc(C(=O)OC)cc1` (centres undefined), the inhibition was 9%. Regarding `CCOc1ccccc1NS(=O)(=O)c1c(C)noc1C`, the inhibition is 0%. As for `CCN(CC)CCNC(=O)c1ccc(NC(C)=O)cc1`, the figure is 0%.
